# Data published in PubChem BioAssay.
# Values joined by “and” are separate entries in the source; they are usually repeats but may differ in a detail not shown here. Equal values may be shown once. Results filed as inconclusive are left out. For part of these data: Results with a measured potency or affinity are listed apart. Active and inactive are the calls of the source. Unless noted, the limit is not given here; nearly all actives have AC50 up to about 26 µM.
# Experiments:
# [1] = hESC survival regulators, cell-based (AID 493140; call rule not given here;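 also: cells exposed to compounds for four days before counting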); details: human embryonic stem cell survival screen; stronger effect = higher value
# [2] = liver-stage malaria parasite growth inhibition, primary screen, cell-based, HepG2, luciferase luminescence, HepG2 viability (AID 624349; in the data active = parasite load remaining mostly below about 12%, no sharp cut-off; inactive = mostly above about 10%;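 also: 100% = mean of DMSO negative control wells on the same plate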); details: P. berghei liver stage in HepG2, luciferase luminescence, concentration not given here; parasite load remaining: stronger effect = lower value; viability: measured here: HepG2 viability without parasites
# [3] = differential killing of epithelial or mesenchymal cells, primary screen, imaging, PC-3E GFP, TEM4-18 mCherry, co-culture (AID 1345086;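 active = compounds killing one labelled cell type while sparing the other, by normalised counts and ratio limits, not self-fluorescent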;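 as to all read-outs here: cells exposed to compound for 72 h before imaging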;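 as to red/green cell ratio (normalised): normalised mesenchymal count divided by normalised epithelial count so high means epithelial killing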); details: imaging cell counts, at 1 µM; for red/green cell ratio (normalised): actives lie on both sides, counts scaled to control wells, 1 = unselective
# [4] = growth inhibition of DIPG glioma cells, dose response, cell-based, SU-DIPG-XVII, MIPE5.0, CellTiter-Glo, qHTS (AID 1347060); details: SU-DIPG-XVII viability, CellTiter-Glo ATP luminescence
# [5] = growth inhibition of DIPG glioma cells, dose response, cell-based, SU-DIPG-XIII, MIPE4.0, CellTiter-Glo, qHTS (AID 1347061; cut-off not given, nearly all actives have AC50 up to about 37 µM;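 also: cells exposed to compound for 48 hours before readout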); details: SU-DIPG-XIII viability, CellTiter-Glo ATP luminescence
# [6] = growth inhibition of DIPG glioma cells, dose response, cell-based, JHH-DIPG-1, MIPE4.0, CellTiter-Glo, qHTS (AID 1347062; cut-off not given, nearly all actives have AC50 up to about 27 µM); details: JHH-DIPG-1 viability, CellTiter-Glo ATP luminescence
# [7] = growth inhibition of DIPG glioma cells, dose response, cell-based, SU-DIPG-XIII, MIPE5.0, CellTiter-Glo, qHTS (AID 1347064; cut-off not given, nearly all actives have AC50 up to about 23 µM); details: SU-DIPG-XIII viability, CellTiter-Glo ATP luminescence
# [8] = viability loss in pontine glioma line – cell-based, SU-DIPG-XXV, MIPE5.0, CellTiter-Glo, qHTS, dose response (AID 1347065); details: CellTiter-Glo ATP luminescence;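 also: cells exposed to compound for 48 hours before ATP readout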
# [9] = SU-DIPG-VI glioma cell viability, MIPE4.0 library, CellTiter-Glo luminescence, qHTS (AID 1347066; cut-off not given, nearly all actives have AC50 up to about 30 µM;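 also: cells exposed to compound for 48 hours before readout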); details: CellTiter-Glo ATP luminescence
# [10] = JHH-DIPG-1 glioma cell viability, MIPE5.0 library, CellTiter-Glo luminescence, qHTS (AID 1347067); details: JHH-DIPG-1 glioma viability, CellTiter-Glo ATP luminescence;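 also: cells exposed to compound for 48 hours before readout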
# [11] = sensitizers of A549 cells to miR-34 induction, primary screen, imaging, A549 dox-inducible miR-34, nuclei and caspase counts (AID 1347080;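 active = compounds whose cell count with miR-34 switched on is under 0.7 times the count with it off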); details: A549 miR-34 inducible, Hoechst nuclei count, 48 h
# [12] = circadian clock period modulators, cell-based, LOPAC library, luminescence reporter (AID 2774; call rule not given here;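 also: values are relative to mean of DMSO wells on each plate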); details: circadian reporter cells, at 7 µM, actives lie on both sides
# [13] = system: Hepatitis C virus NS3 helicase; test: HCV NS3 helicase inhibitors, primary screen, biochemical, fluorescence polarization, LOPAC1280 library (AID 687035; in the data active = inhibition above about 37%); details: Purified HCV NS3 helicase, Cy5-dT15 ssDNA binding fluorescence polarization; stronger effect = higher value; concentration not given here
# [14] = Cy5 fluorescence quenching or enhancement artefacts, artefact control for HCV NS3 helicase inhibitor project, biochemical, LOPAC1280 (AID 687037; call rule not given here); details: Cy5-DNA-NS3h complex fluorescence interference counterscreen
# [15] = growth inhibition of DIPG glioma cells, dose response, cell-based, SU-DIPG-IV, MIPE4.0, CellTiter-Glo, qHTS (AID 1347063; cut-off not given, nearly all actives have AC50 up to about 30 µM;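 also: compound exposure lasted 48 hours before the viability readout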); details: SU-DIPG-IV viability, CellTiter-Glo ATP luminescence
# [16] = SU-DIPG-XXV glioma cell viability, MIPE5.0 library, qHTS (AID 1347068; cut-off not given, nearly all actives have IC50 up to about 30 µM)
# [17] = phospholipid biosynthesis inhibitors in animal cells, primary screen, cell-based, LOPAC library, screen 4 (AID 1347384; call rule not given here); details: phospholipid biosynthesis inhibition screen, at 10 µM
# [18] = viability rescue of complex I mutant cybrids, primary screen, cell-based, galactose medium, ATP luminescence (AID 1645843;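 active = z-score of at least 1.8 in each of two replicates, scored against plate mean and spread of sample wells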;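 also: positive z means more ATP and so rescue of galactose-driven cybrid death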); details: complex I mutant cybrid cells, 72 h, stronger effect = higher value
# [19] = target: Mitogen-activated protein kinase 7 (Homo sapiens) (UniProt Q13164); test: ERK5 transactivation activators in reporter cells, primary screen, cell-based, HTS (AID 1508626;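 active = luciferase signal above three times the same-plate solvent-only control wells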;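 also: luciferase driven by Gal4-ERK5 fusion binding five Gal4 sites before minimal TATA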); details: HeLa Gal4-ERK5 transactivation, 18 h, at 5 µM, stronger effect = higher value
# [20] = survival rescue of mitochondrial mutant cells in low glucose, primary screen, MELAS cybrids, Rieske KO mouse fibroblasts, CellTiter-Glo (AID 1508586;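 active = mean z-score across replicates of 1.96 or higher in either the MELAS or the Rieske mutant cell line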;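 also: z relative to plate mean and SD of compound and empty wells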)
# [21] = target: NAD(+) hydrolase SARM1 (Homo sapiens) (UniProt Q6SZW1); test: SARM1 TIR NADase inhibitors, cell lysate, NAD-Glo luminescence (AID 1508614;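 active = compound whose remaining NAD level is above about 45 nM, limit read from the data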;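 also: higher remaining NAD means stronger inhibition of SARM1 NADase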); details: SAM-TIR HEK293T lysate NADase, at 1 µM, stronger effect = higher value
# [22] = polyglutamine-triggered caspase-3 activation inhibitors, cell-based (AID 1583); details: polyglutamine-induced caspase-3 activation, cell assay; stronger effect = higher value;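 tested at 10 µM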
# [23] = suppressors of polyQ aggregation in yeast, 75Q-TubU reporter (AID 1593); details: Yeast 75Q polyglutamine aggregation reporter
# [24] = rescue of polyQ-huntingtin neuronal dysfunction in worms, whole organism, C. elegans mechanosensory neurons, N-terminal huntingtin (AID 1599); details: touch response, stronger effect = higher value
# [25] = inhibitors of mitochondrial cytochrome c release, biochemical, purified mitochondria (AID 1603); details: stronger effect = lower value;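 also: mouse liver mitochondria challenged with calcium chloride; signal normalized to the plate average as 100%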
# [26] = inhibitors of polyQ protein aggregation (AID 1604); details: polyglutamine-induced protein aggregation inhibition assay; stronger effect = higher value; tested at 2.5 µM
# [27] = enhancers of glutamate uptake in motor neurons, MN-1 cell line (AID 1612); details: MN-1 motor neuron cells, stronger effect = higher value;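 also: tested at 1 µM final; 0% = mean of DMSO vehicle wells on each plate; positive means more glutamate uptake than control and negative means less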
# [28] = reducers of polyQ inclusions in PC12 cells, cell-based, NGF-treated PC12, GFPQ80 (AID 1614); details: PC12 NGF-treated GFP-polyQ80 inclusion reduction;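 also: lower means fewer inclusions and 0 means no inclusions at all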
# [29] = suppressors of polyglutamine aggregation in yeast, 75Q-TubH (AID 1616); details: S. cerevisiae 75Q-TubH polyglutamine aggregation suppression; stronger effect = higher value
# [30] = measured here: epithelial PC-3E GFP cell survival
# [31] = measured here: mesenchymal TEM4-18 mCherry cell survival
# [32] = stronger effect = lower value, cell number ratio, induced over uninduced
# [33] = measured here: relative caspase fold change +Dox/-Dox
# [34] = measured here: total cells with miR-34 induction, stronger effect = lower value
# [35] = measured here: total cells without miR-34 induction
# [36] = MELAS cybrid survival, CellTiter-Glo 48 h, stronger effect = higher value
# [37] = Rieske KO mouse fibroblast survival, CellTiter-Glo 72 h
# Mitogen-activated protein kinase 7 (Homo sapiens), sequence (Q13164 whole entry, looked up, the tested form may be a part): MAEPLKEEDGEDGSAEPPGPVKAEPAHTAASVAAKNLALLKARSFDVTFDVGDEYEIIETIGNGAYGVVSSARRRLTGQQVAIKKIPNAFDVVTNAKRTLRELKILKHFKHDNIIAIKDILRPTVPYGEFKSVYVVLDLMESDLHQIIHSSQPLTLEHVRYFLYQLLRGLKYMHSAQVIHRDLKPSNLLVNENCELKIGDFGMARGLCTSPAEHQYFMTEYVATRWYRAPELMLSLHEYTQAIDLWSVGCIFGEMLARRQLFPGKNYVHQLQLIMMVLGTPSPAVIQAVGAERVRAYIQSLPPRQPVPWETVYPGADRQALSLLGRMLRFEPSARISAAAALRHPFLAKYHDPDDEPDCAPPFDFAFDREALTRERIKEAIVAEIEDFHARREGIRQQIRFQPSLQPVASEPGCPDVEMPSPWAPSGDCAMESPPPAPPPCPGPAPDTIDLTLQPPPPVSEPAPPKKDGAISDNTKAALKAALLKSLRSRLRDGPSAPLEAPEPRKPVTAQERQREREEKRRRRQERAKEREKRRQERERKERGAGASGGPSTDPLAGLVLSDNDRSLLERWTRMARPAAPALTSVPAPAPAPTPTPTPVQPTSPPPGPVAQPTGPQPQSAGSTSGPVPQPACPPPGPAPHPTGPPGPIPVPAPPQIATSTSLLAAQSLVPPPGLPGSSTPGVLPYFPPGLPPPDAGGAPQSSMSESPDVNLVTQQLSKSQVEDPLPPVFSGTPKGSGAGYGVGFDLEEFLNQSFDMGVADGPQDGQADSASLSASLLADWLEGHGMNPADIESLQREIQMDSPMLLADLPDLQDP
# NAD(+) hydrolase SARM1 (Homo sapiens), sequence (Q6SZW1 whole entry, looked up): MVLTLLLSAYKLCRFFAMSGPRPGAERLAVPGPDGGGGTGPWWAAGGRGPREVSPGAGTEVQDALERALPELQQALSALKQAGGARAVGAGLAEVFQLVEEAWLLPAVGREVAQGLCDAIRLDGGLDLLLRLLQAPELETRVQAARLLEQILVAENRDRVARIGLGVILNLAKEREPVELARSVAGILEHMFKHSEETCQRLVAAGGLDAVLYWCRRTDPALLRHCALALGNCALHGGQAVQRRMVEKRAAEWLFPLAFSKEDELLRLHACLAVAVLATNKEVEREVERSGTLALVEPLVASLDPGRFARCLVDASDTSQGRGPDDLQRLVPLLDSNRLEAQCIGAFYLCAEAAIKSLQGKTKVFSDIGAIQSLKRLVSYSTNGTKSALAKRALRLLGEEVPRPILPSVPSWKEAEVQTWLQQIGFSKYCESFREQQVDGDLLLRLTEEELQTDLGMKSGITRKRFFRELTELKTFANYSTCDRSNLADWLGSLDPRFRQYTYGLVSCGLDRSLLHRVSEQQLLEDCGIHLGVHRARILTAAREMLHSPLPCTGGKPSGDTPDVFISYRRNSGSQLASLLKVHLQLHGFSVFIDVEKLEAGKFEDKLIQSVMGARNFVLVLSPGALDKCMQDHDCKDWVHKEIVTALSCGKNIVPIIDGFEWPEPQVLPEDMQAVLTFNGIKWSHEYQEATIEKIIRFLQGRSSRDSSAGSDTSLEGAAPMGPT
compound,measurement,setting,value
Cc1cc2nc3c(=O)[nH]c(=O)nc-3n(CC(O)C(O)C(O)CO)c2cc1C (centres undefined),survival,[1],1.58 (inactive)
same,parasite load remaining,[2],149% (inactive) and 66% (inactive) and 85.7% (inactive)
same,viability,[2],87.6% and 75.7% and 118%
same,red/green cell ratio (normalised),[3],0.96 (inactive)
same,normalised cell number,[3]; [30],1.14
same,normalised cell number,[3]; [31],1.1
same,outcome,[4],inactive
same,outcome,[5],inactive
same,outcome,[6],inactive
same,outcome,[7],inactive
same,outcome,[8],inactive
same,outcome,[9],inactive
same,outcome,[10],inactive
same,fold change,[11]; [32],0.948 (inactive)
same,fold change,[11]; [33],3.38
same,cell count,[11]; [34],12400
same,cell count,[11]; [35],13100
CCCCS(=N)(=O)CCC(N)C(=O)O (centres undefined),period change,[12],-0.105 h (inactive)
same,inhibition,[13],1% (inactive)
same,fluorescence ratio (interference),[14],1 (inactive)
same,red/green cell ratio (normalised),[3],0.93 (inactive)
same,normalised cell number,[3]; [30],0.89
same,normalised cell number,[3]; [31],0.83
same,outcome,[4],inactive
same,outcome,[5],inactive
same,outcome,[6],inactive
same,outcome,[15],inactive
same,outcome,[8],inactive
same,outcome,[9],inactive
same,outcome,[10],inactive
same,outcome,[16],inactive
same,fold change,[11]; [32],0.991 (inactive)
same,fold change,[11]; [33],1.82
same,cell count,[11]; [34],9560
same,cell count,[11]; [35],9650
same,outcome,[17],inactive
same,z-score,[18],-0.42 (inactive)
CC(=O)NC(CS)C(=O)O (centres undefined),red/green cell ratio (normalised),[3],1.09 (inactive)
same,normalised cell number,[3]; [30],1.24
same,normalised cell number,[3]; [31],1.36
same,outcome,[4],inactive
same,outcome,[5],inactive
same,outcome,[6],inactive
same,outcome,[15],inactive
same,outcome,[8],inactive
same,outcome,[9],inactive
same,outcome,[10],inactive
same,outcome,[16],inactive
C[C@]12CCC3c4ccc(O)cc4CCC3C1CCC2=O (some centres undefined),parasite load remaining,[2],83.7% (inactive) and 77.8% (inactive)
same,viability,[2],75.2% and 91.3%
same,red/green cell ratio (normalised),[3],0.96 (inactive)
same,normalised cell number,[3]; [30],1.03
same,normalised cell number,[3]; [31],0.99
same,outcome,[4],inactive
same,outcome,[5],inactive
same,outcome,[15],inactive
same,outcome,[8],inactive
same,outcome,[9],inactive
same,outcome,[10],inactive
same,outcome,[16],inactive
same,fold change,[11]; [32],1.01 (inactive)
same,fold change,[11]; [33],1.48
same,cell count,[11]; [34],10400
same,cell count,[11]; [35],10300
CC(C)=CCC/C(C)=C/CC/C(C)=C/CC/C(C)=C/CC/C(C)=C/CC/C(C)=C/CC/C(C)=C/CC/C(C)=C/CC/C(C)=C/CO,red/green cell ratio (normalised),[3],1.11 (inactive)
same,normalised cell number,[3]; [30],0.97
same,normalised cell number,[3]; [31],1.07
same,outcome,[6],inactive
same,outcome,[15],inactive
same,outcome,[9],inactive
same,luciferase signal,[19],20 AU (inactive)
CC1=C(C(=O)O)N2C(=O)[C@@H](NC(=O)C(N)c3ccccc3)[C@H]2SC1 (some centres undefined),period change,[12],0.02 h (inactive)
same,parasite load remaining,[2],96% (inactive) and 49.4% (inactive)
same,viability,[2],72.1% and 86.5%
same,inhibition,[13],-4% (inactive)
same,fluorescence ratio (interference),[14],0.9 (inactive)
same,red/green cell ratio (normalised),[3],1.15 (inactive)
same,normalised cell number,[3]; [30],1.06
same,normalised cell number,[3]; [31],1.23
same,outcome,[5],inactive
same,outcome,[6],inactive
same,outcome,[15],inactive
same,outcome,[9],inactive
same,fold change,[11]; [32],1.03 (inactive) and 0.832 (inactive)
same,fold change,[11]; [33],1.45 and 2.29
same,cell count,[11]; [34],10100 and 11100
same,cell count,[11]; [35],9800 and 13300
same,outcome,[17],inactive
same,z-score,[18],0.41 (inactive)
CC(C)(CO)[C@@H](O)C(=O)NCCC(=O)O,parasite load remaining,[2],90.7% (inactive) and 34.6% (inactive)
same,viability,[2],107% and 75%
same,red/green cell ratio (normalised),[3],1.39 (inactive)
same,normalised cell number,[3]; [30],0.63
same,normalised cell number,[3]; [31],0.88
same,outcome,[4],inactive
same,outcome,[5],inactive
same,outcome,[6],inactive
same,outcome,[15],inactive
same,outcome,[7],inactive
same,outcome,[9],inactive
same,outcome,[10],inactive
same,outcome,[16],inactive
same,fold change,[11]; [32],0.92 (inactive) and 0.869 (inactive) and 0.91 (inactive)
same,fold change,[11]; [33],0.716 and 3.95 and 1.15
same,cell count,[11]; [34],9860 and 12000 and 9850
same,cell count,[11]; [35],10700 and 13800 and 10800
same,z-score,[20]; [36],-0.406 (inactive) and -0.744 (inactive)
same,z-score,[20]; [37],0.568 and -1.28
same,remaining NAD,[21],10 nM (inactive)
same,luciferase signal,[19],68 AU (inactive)
same,z-score,[18],-0.065 (inactive)
CC(=O)Oc1cc2c(s1)CCN([C@H](C(=O)C1CC1)c1ccccc1F)C2,red/green cell ratio (normalised),[3],1.12 (inactive)
same,normalised cell number,[3]; [30],0.87
same,normalised cell number,[3]; [31],0.98
same,fold change,[11]; [32],0.848 (inactive)
same,fold change,[11]; [33],0.716
same,cell count,[11]; [34],7480
same,cell count,[11]; [35],8810
COC1=C(OC)C(=O)C(C/C=C(\C)CC/C=C(\C)CC/C=C(\C)CC/C=C(/C)CC/C=C(\C)CC/C=C(\C)CC/C=C(\C)CC/C=C(\C)CC/C=C(\C)CCC=C(C)C)=C(C)C1=O,red/green cell ratio (normalised),[3],1.1 (inactive)
same,normalised cell number,[3]; [30],0.97
same,normalised cell number,[3]; [31],1.06
same,outcome,[7],inactive
same,outcome,[8],inactive
same,outcome,[10],inactive
same,outcome,[16],inactive
same,luciferase signal,[19],80 AU (inactive)
CC(C)C(C)/C=C/C(C)C1CCC2C3=CC=C4CC(O)CCC4(C)C3CCC21C (centres undefined),red/green cell ratio (normalised),[3],0.85 (inactive)
same,normalised cell number,[3]; [30],1
same,normalised cell number,[3]; [31],0.85
same,outcome,[4],inactive
same,outcome,[6],inactive
same,outcome,[15],inactive
same,outcome,[7],inactive
same,outcome,[8],inactive
same,outcome,[9],inactive
same,outcome,[10],inactive
same,outcome,[16],inactive
COc1ccc(C2Sc3ccccc3N(CCN(C)C)C(=O)C2OC(C)=O)cc1 (centres undefined),inhibition,[22],5.24%
same,score,[23],1.09
same,rescue above control,[24],-7.88
same,cytochrome c release ratio,[25],1.1
same,inhibition of aggregation,[26],45.9%
same,glutamate uptake change,[27],4.81%
same,inclusion score,[28],2
same,aggregation suppression score,[29],0.716
same,parasite load remaining,[2],163% (inactive) and 58.1% (inactive)
same,viability,[2],88.6% and 96.1%
same,red/green cell ratio (normalised),[3],1.25 (inactive)
same,normalised cell number,[3]; [30],0.98
same,normalised cell number,[3]; [31],1.22
same,outcome,[6],inactive
same,outcome,[15],inactive
same,outcome,[9],inactive
same,fold change,[11]; [32],0.937 (inactive) and 0.887 (inactive)
same,fold change,[11]; [33],0.646 and 4.46
same,cell count,[11]; [34],7800 and 11500
same,cell count,[11]; [35],8320 and 13000
same,z-score,[20]; [36],-0.332 (inactive)
same,z-score,[20]; [37],-0.2
